Results: the supplement of paper PMC3334620
Over roughly 33,000 sequences, “E-score (-0.5 to 0.5)” has its median near -0.056; the highest 2% begin near 0.38. The full list was thinned out, with the highest values kept by preference.

Molecular target: Stb4 (UniProt P50104)
Assay: PBM E-score (8-mer binding enrichment) (E-score (-0.5 to 0.5)); higher = stronger / more preferred TF binding
Conditions: protein concentration: 200 nM; construct: GST-DNA-binding domain
How it was run: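 Universal all-10-mer Agilent arrays, fresh or stripped once, were converted to double-stranded form by primer extension. GST-tagged yeast transcription factors from PURExpress in vitro transcription/translation, full-length or DNA-binding domain only, were applied at about 100-200 nM and detected with fluorescent anti-GST. After masliner normalisation, the Universal PBM Analysis Suite scored each ungapped eight-base word together with its reverse complement by E-score.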

Sequence of UniProt P50104 (P50104 whole entry): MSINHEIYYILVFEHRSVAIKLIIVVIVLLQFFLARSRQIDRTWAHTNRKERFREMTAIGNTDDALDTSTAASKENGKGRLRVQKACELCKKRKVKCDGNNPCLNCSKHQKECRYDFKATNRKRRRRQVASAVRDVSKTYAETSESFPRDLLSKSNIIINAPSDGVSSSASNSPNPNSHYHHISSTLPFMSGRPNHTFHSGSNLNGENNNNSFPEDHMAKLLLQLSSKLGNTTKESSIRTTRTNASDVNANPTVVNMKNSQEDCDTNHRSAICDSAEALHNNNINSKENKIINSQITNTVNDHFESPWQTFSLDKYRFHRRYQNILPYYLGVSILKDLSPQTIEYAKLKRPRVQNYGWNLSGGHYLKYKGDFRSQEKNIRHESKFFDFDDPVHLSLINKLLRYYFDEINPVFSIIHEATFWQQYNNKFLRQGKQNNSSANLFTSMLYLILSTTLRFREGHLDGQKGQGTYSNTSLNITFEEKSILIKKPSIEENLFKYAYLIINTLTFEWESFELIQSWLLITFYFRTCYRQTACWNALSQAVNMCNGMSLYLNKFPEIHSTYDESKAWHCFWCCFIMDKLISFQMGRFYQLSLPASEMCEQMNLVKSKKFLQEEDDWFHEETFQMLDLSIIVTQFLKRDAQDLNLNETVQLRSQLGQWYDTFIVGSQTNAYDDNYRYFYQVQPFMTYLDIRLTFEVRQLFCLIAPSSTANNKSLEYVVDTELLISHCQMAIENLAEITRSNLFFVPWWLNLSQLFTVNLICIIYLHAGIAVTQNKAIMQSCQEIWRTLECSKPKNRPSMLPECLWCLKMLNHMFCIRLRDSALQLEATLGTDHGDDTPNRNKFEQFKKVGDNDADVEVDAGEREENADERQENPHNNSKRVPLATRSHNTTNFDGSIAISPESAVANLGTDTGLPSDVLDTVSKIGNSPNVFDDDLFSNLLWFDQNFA

Compared with AACCGTCT, GCGGGTCA is higher in “PBM E-score” value: 0.00908 for the first, 0.0978 for the second.

First: GAGCCCAA
Second: GGAGGAAC
The “PBM E-score” value of the first is lower: -0.16 for the first, -0.0445 for the second.

Compared with GTTCTGAA, AACGAGCT is lower in “PBM E-score” value: -0.216 for the first, -0.256 for the second.

Compared with AACCCTCA, GATTAGCA is lower in “PBM E-score” value: -0.148 for the first, -0.177 for the second.

Going from CACGGACC to CTCGGACA, the “PBM E-score” value rises from 0.114 to 0.366.

First: CACGGAGA
Second: CACGGAGC
The “PBM E-score” value of the first is lower: 0.14 for the first, 0.174 for the second.

Going from ATCGGAGC to CTCGGAGA, the “PBM E-score” value rises from 0.282 to 0.406.

First: ATCGGAGA
Second: CTCGGAGC
The “PBM E-score” value of the first is lower: 0.272 for the first, 0.395 for the second.

Compared with CTCGGACC, CGAGTGAC is lower in “PBM E-score” value: 0.412 for the first, -0.0128 for the second.

Compared with AACCTCGG, CACCTCGG is lower in “PBM E-score” value: 0.452 for the first, 0.393 for the second.

First: ATCCTCGC
Second: ATCCTCGG
The “PBM E-score” value of the first is lower: -0.0124 for the first, 0.417 for the second.

Compared with AACCTCGA, CACCTCGA is lower in “PBM E-score” value: -0.0623 for the first, -0.0678 for the second.

Going from ACCCTCGC to CACCTCGC, the “PBM E-score” value rises from -0.131 to 0.0165.

Compared with AACCTCGT, ACCCTCGG is higher in “PBM E-score” value: -0.062 for the first, 0.426 for the second.

Going from ATCCTCGA to ACCCTCGA, the “PBM E-score” value rises from -0.25 to -0.165.

First: AATGCGAA
Second: GGTTGGTA
The “PBM E-score” value of the first is higher: 0.0466 for the first, 1e-05 for the second.

Compared with TCGCATAA, CGGGCTGA is higher in “PBM E-score” value: -0.0545 for the first, 0.0911 for the second.

First: CGTCTTTA
Second: CAATTGGA
The “PBM E-score” value of the first is higher: -0.0915 for the first, -0.112 for the second.

First: ACCTCCCT
Second: AAAGGGGA
The “PBM E-score” value of the first is higher: -0.111 for the first, -0.22 for the second.

First: AGCTCCGG
Second: CTCTGAAC
The “PBM E-score” value of the first is higher: 0.301 for the first, -0.174 for the second.

Compared with CTTTCGGA, CTTTCGTA is lower in “PBM E-score” value: 0.432 for the first, -0.177 for the second.

Going from ATTTCGGA to ATTTCGGG, the “PBM E-score” value falls from 0.454 to 0.39.

Compared with CTTTCGTC, ATTTCGAG is lower in “PBM E-score” value: -0.0646 for the first, -0.0811 for the second.

First: CTTTCGAC
Second: ATTTCGCA
The “PBM E-score” value of the first is lower: -0.172 for the first, 0.0506 for the second.

Going from CTTTCGGC to CTTTCGAA, the “PBM E-score” value falls from 0.386 to -0.204.

Compared with ATTTCGCG, ATTTCGGC is higher in “PBM E-score” value: 0.0954 for the first, 0.371 for the second.

Compared with AACGTTCG, CTTTCTGA is lower in “PBM E-score” value: 0.113 for the first, -0.25 for the second.

First: CGCGCCAG
Second: AGCGCTCG
The “PBM E-score” value of the first is higher: 0.104 for the first, -0.0312 for the second.

Going from CTTCGTCA to GTAGTTCA, the “PBM E-score” value rises from -0.177 to 0.0756.

Compared with GCGGTGCA, ATTCTCCG is higher in “PBM E-score” value: -0.283 for the first, 0.264 for the second.

First: AGTAAAAC
Second: GTGGTGAA
The “PBM E-score” value of the first is lower: -0.181 for the first, 0.0732 for the second.

First: GTTTCGTA
Second: GTTTCGGA
The “PBM E-score” value of the first is lower: 0.128 for the first, 0.43 for the second.

Compared with GTTTCGAA, AAGCTGAT is higher in “PBM E-score” value: -0.145 for the first, 0.104 for the second.

Compared with CCACCTAC, AGCATCAA is higher in “PBM E-score” value: -0.246 for the first, -0.15 for the second.

First: ACAGGTGG
Second: CCGAGGAC
The “PBM E-score” value of the first is lower: -0.226 for the first, 0.371 for the second.

Compared with TCGAGGAA, CGGAGGAG is higher in “PBM E-score” value: -0.13 for the first, 0.209 for the second.

First: CCGAGGAA
Second: CCGAGGAG
The “PBM E-score” value of the first is lower: 0.387 for the first, 0.393 for the second.

Compared with ACGAGGAG, ATGAAGGG is higher in “PBM E-score” value: -0.349 for the first, -0.114 for the second.

Going from CAGGAGTC to AGTCGCAT, the “PBM E-score” value falls from -0.0625 to -0.137.

Compared with CTGGTAGC, ACACCGGG is higher in “PBM E-score” value: -0.224 for the first, 0.213 for the second.

First: CGTATGGA
Second: CATGGGCG
The “PBM E-score” value of the first is lower: -0.0248 for the first, -0.0118 for the second.

Compared with ACCATACC, GTCTCCGA is higher in “PBM E-score” value: 0.044 for the first, 0.352 for the second.

Going from AACTCCGG to ATCTCCGA, the “PBM E-score” value rises from 0.352 to 0.396.

First: AACTCCGA
Second: ATCTCCGC
The “PBM E-score” value of the first is higher: 0.412 for the first, 0.151 for the second.

First: AACTCCGT
Second: TCCAAAAA
The “PBM E-score” value of the first is higher: 0.206 for the first, 0.0234 for the second.

Going from GTCGCTCA to GCCGACTA, the “PBM E-score” value rises from -0.129 to 0.166.

First: CATTCTTC
Second: GTTTGCGA
The “PBM E-score” value of the first is higher: -0.0802 for the first, -0.155 for the second.

First: TCAGCCCA
Second: GCAGCCGA
The “PBM E-score” value of the first is lower: -0.11 for the first, 0.396 for the second.

Going from ACAGCCGG to ACAGCCGC, the “PBM E-score” value falls from 0.35 to 0.105.

First: ACAGCCGA
Second: TCAGCCGA
The “PBM E-score” value of the first is lower: 0.383 for the first, 0.385 for the second.

First: GCAGCCGC
Second: GCAGCCTA
The “PBM E-score” value of the first is higher: 0.154 for the first, -0.153 for the second.

Going from CCCGCCGA to GCCGCCGA, the “PBM E-score” value falls from 0.367 to 0.331.

First: TCCGCCGA
Second: CCAGCCGA
The “PBM E-score” value of the first is higher: 0.403 for the first, 0.322 for the second.

Compared with ATAAACCC, CGCTATAC is lower in “PBM E-score” value: 0.0851 for the first, 0.0197 for the second.

Going from GCCAAAGC to CAGACCTG, the “PBM E-score” value falls from -0.121 to -0.17.

Going from TATTTCGA to AATGTCTG, the “PBM E-score” value rises from 0.00011 to 0.0612.

Going from ATGACGGA to AATCTTGC, the “PBM E-score” value falls from 0.217 to -0.0133.

First: CAGGAATC
Second: AACTAAGT
The “PBM E-score” value of the first is higher: -0.0371 for the first, -0.0531 for the second.

Going from AGCTTCCA to CGCTTCCC, the “PBM E-score” value rises from 0.0259 to 0.188.

First: AGCTTCCC
Second: AGCTTCCG
The “PBM E-score” value of the first is lower: -0.00142 for the first, 0.423 for the second.

Going from CGCTTCCG to CGCTTCCA, the “PBM E-score” value falls from 0.402 to -0.0326.

Going from CCTCCACC to ATCAAGGC, the “PBM E-score” value falls from -0.0886 to -0.111.

First: ATAGCCGC
Second: CTAGCCGA
The “PBM E-score” value of the first is lower: 0.236 for the first, 0.455 for the second.

Going from CTAGCCAA to GTAGCCGA, the “PBM E-score” value rises from -0.0164 to 0.4.

Going from ATAGCCGA to GTAGCCTA, the “PBM E-score” value falls from 0.442 to -0.382.

Compared with CTAGCCGC, GTAGCCAA is lower in “PBM E-score” value: 0.21 for the first, -0.025 for the second.

First: ATAGCCGG
Second: AAGAGTGG
The “PBM E-score” value of the first is higher: 0.353 for the first, -0.179 for the second.

First: CTGCCTAA
Second: TGCCAAAA
The “PBM E-score” value of the first is lower: -0.169 for the first, -0.0796 for the second.

Compared with TCGGGGCA, ACTGGGCT is lower in “PBM E-score” value: 0.226 for the first, -0.0497 for the second.

Going from ACAGTGCT to ATCACAAA, the “PBM E-score” value rises from -0.181 to -0.149.

Going from CTATCTAC to CTCGCCGC, the “PBM E-score” value rises from -0.0208 to 0.0149.

First: ACTGTACG
Second: CCGAGGTA
The “PBM E-score” value of the first is lower: -0.153 for the first, 0.401 for the second.

Going from ACGAGGTA to CTGAGGTC, the “PBM E-score” value falls from -0.0352 to -0.243.

Going from CCGAGGTC to GCGAGGTA, the “PBM E-score” value falls from 0.424 to -0.124.

Going from ACGAGGTC to ACGAATCA, the “PBM E-score” value rises from -0.278 to -0.0567.

Compared with CCAGTAAA, TGATCGAA is lower in “PBM E-score” value: -0.0636 for the first, -0.125 for the second.

Compared with GACCGCGA, AAATCCCG is higher in “PBM E-score” value: 0.0256 for the first, 0.339 for the second.

Compared with GTCTCGAA, ATCTCGGA is higher in “PBM E-score” value: -0.255 for the first, 0.461 for the second.

First: ATCTCGCA
Second: GTCTCGTA
The “PBM E-score” value of the first is higher: -0.035 for the first, -0.115 for the second.

Going from ATCTCGAA to GTCTCGGA, the “PBM E-score” value rises from -0.0183 to 0.442.

First: ATCTCGCG
Second: ATCTCGGG
The “PBM E-score” value of the first is lower: -0.0115 for the first, 0.449 for the second.

Going from ATCTCGAG to AAGATTTA, the “PBM E-score” value rises from -0.0973 to 0.0925.

First: AAGAAATA
Second: AGTTAGGA
The “PBM E-score” value of the first is higher: -0.0625 for the first, -0.167 for the second.

Going from ATCACGAC to GTTCGGTA, the “PBM E-score” value rises from -0.123 to 0.425.

Going from GGTCGGTA to CTTCGGTA, the “PBM E-score” value rises from 0.223 to 0.383.

Compared with CTTCGGTC, CGTCGGTA is higher in “PBM E-score” value: 0.234 for the first, 0.294 for the second.

ATTCGGTA was tested, and the “PBM E-score” value was 0.36.
